VLA-4 inh: inhibition in a human VLA-4 binding assay | VLA-4 expressing cells, ligand binding flow cytometry | AID 2557 | P13612 | inhibition, % (about 7 µM as worked out from the volumes in the protocol) | 330,000 tested, 0.2% active
PKA-R1A activ: activators of PKA-R1A complex; P00514+P68181; 340,000 tested, 0.083% active; PKA-R1A dissociation, Cy5-IP20 fluorescence polarization; scaled: DMSO 0%, 113 µM cGMP 100%; activation, % at 11.4 µM; AID 504707;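 active = percent activation above the mean of all tested compounds plus 3 SD, cut at about 19% in these data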;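 note: higher means more PKAc released from R1A so a rise in polarization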
NRP1-CendR mod: modulators of CendR peptide binding to human neuropilin-1 | 360,000 tested, 0.85% active | inhibition, % at 25 µM | FAM-RPARPAR peptide binding to NRP-1, fluorescence polarization | O14786;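 active = inhibition or corrected inhibition above about 18%, plus a signal ratio from 0.5 to 1.5, limit read from the data, passing the limit was not always enough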
ATG4B inhibitor: ATG4B (human) cysteine protease inhibition | inhibition, % at 8.33 µM | 340,000 tested, 0.51% active | ATG4B cleavage of LC3-PLA2, NBD-HPC fluorescence, 1 h | Q9Y4P1; in the data active = inhibition above about 40%
Target sequence (Q9Y4P1 whole entry, looked up): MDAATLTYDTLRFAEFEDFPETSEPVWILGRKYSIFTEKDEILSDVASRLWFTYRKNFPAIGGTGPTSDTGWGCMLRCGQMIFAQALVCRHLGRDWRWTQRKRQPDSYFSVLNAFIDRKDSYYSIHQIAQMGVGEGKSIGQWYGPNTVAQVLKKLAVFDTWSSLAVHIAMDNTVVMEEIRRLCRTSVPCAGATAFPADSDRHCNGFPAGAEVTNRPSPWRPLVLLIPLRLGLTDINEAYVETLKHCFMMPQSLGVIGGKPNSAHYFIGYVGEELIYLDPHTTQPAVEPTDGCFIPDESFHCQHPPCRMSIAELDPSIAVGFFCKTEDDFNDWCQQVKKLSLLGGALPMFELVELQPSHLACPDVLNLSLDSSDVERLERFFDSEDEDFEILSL
PKA-R2B activ: PKA-R2B complex activation; 340,000 tested, 0.079% active; PKA-R2B holoenzyme dissociation, Cy5-IP20 fluorescence polarization; R2B truncated from residue 108, S112A mutant; 0% DMSO only, 100% 113 µM cGMP; P22694+P31323; activation, % at 11.4 µM; AID 504700;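 active = activation above a cutoff set at the mean over all compounds plus 3 SD, cut at about 18% in these data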;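 note: higher means more holoenzyme dissociation and a rise in polarization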
ATG4B confirm: ATG4B (human) inhibition, single-dose confirmed; shares compounds with ATG4B inhibitor; 320 tested, 92% active; inhibition, % at 8.33 µM; ATG4B protease fluorescent substrate cleavage assay; in the data active = inhibition above about 39%
PLA2 ctr: inhibits human PLA2, flagging false ATG4B inhibitors. shares compounds with ATG4B inhibitor. purified PLA2, NBD-C6-HPC fluorescence, 45 min. inhibition, % at 8.33 µM. 1,600 tested, 66% active. AID 588402
Target sequence (P04054 whole entry, looked up): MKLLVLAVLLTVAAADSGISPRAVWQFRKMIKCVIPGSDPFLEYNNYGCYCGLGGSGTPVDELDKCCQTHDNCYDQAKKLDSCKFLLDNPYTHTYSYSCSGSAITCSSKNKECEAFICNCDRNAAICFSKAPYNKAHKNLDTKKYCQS
Hits are given with their value; n = inactive; x = not tested or not shown. Rows were chosen to be rich in hits. Some 1.6% of all compounds tested hit in one or more screens of this group. Cut-off read from the data, not from the text of the source, unless noted: active = inhibition above about 50%; inactive = the rest.

SMILES	VLA-4 inh	PKA-R1A activ	NRP1-CendR mod	ATG4B inhibitor	PKA-R2B activ	PLA2 ctr	others
CCOC(=O)C1CCN(C(=O)Cn2nc(C)n3cccc3c2=O)CC1	n	n	n	n	n	x
CC(C)C(=O)Nc1ncc(Cc2ccc(Cl)cc2)s1	n	n	n	n	n	x
CCOC(=O)c1ccc(-c2c(-c3ccc(OC)cc3)oc(=O)c3cc(OC)c(OC)cc23)cc1F	n	n	n	n	n	x
CC(=O)N(C(C)=O)N1C(=O)/C(=C/c2ccc(Cl)cc2)SC1=S	n	n	n	68	n	57
COc1ccc2c(-c3ccccc3)cc(SCC(N)=O)nc2c1	n	n	n	58	n	57
CCCCCCSc1nnc(-c2cnn(-c3ccccc3)c2-n2cccc2)n1C	n	n	n	44	n	58
CCOC(=O)c1sc2nc(OCc3cccnc3)cc(C)c2c1N	x	x	n	x	x	x
Cc1cccc(C)c1NS(=O)(=O)c1ccc(NC(=O)c2ccc(Cl)c([N+](=O)[O-])c2)cc1	n	n	n	48.5	n	n
O=C1N/C(=N/NC(=O)c2cccc3ccccc23)S/C1=C\c1ccccc1OCc1ccccc1	x	n	n	91	n	91
O=C(O)c1ccc2cccc(O)c2n1	n	x	n	n	x	x
CCC1=NN(C(=O)c2cccc(Br)c2)C(O)(c2ccc(Br)cc2)C1 (stereo not drawn)	n	n	n	43	n	n	ATG4B confirm=58
C=CCn1c(-c2oc3nc(-c4ccccc4)cc(-c4ccccc4)c3c2N)n[nH]c1=S	n	n	n	42	n	n	ATG4B confirm=70
O=C(N/N=C/C(Br)=C/c1ccccc1)c1ccncc1	n	n	n	n	n	x
Cc1cc(Cl)ccc1Oc1ccc(C(N)=O)cc1[N+](=O)[O-]	n	n	n	52.8	n	n
CCOC(=O)C1(C)CCN1C(=O)c1ccccc1OC(F)(F)F (stereo not drawn)	x	x	n	x	x	x
Cc1ccc(-c2nn3c(C)nnc3c3ccccc23)cc1S(=O)(=O)NC(C)(C)CO	n	n	n	n	n	x
CC/C=C\C/C=C\C/C=C\CCCCCCCC(=O)O	n	n	n	46.0	n	n	ATG4B confirm=63.5
CCn1nc(C(=O)NCCc2ccc3c(c2)OCCO3)c2ccccc2c1=O	n	n	n	n	n	x
CCCOc1c(Br)cc(C(N)=O)cc1OCC	n	n	n	42	n	56
Cc1c(C(=O)NCc2cccc(C(F)(F)F)c2)sc(=O)n1Cc1ccccc1F	x	x	n	x	x	x
O=C(CCn1c2c(c3ccccc31)CCCC2)NNC(=O)c1ccc(Cl)c([N+](=O)[O-])c1	n	n	n	52	n	61
Clc1ccc(/C=N/Nc2nnc(-c3ncc[nH]3)c3ccccc23)cc1	n	n	n	79	n	82
O=C(CNC(=O)c1ccc(Cl)cc1)NCc1ccccn1	n	n	n	n	n	x
COc1ccccc1/C=N/NC(=O)c1cccc(NC(=O)c2ccccc2Cl)c1	n	n	n	n	n	x
CCN(CC)CCCNC(=O)c1nn2c(C(F)(F)F)cc(-c3ccccc3)nc2c1Cl	n	n	n	n	n	x
SMILES	VLA-4 inh	PKA-R1A activ	NRP1-CendR mod	ATG4B inhibitor	PKA-R2B activ	PLA2 ctr	others
O=C(/C=C/c1ccccc1O)c1ccc(Cl)cc1	n	n	n	69.1	n	87.8
CCOC(=O)c1c(NS(=O)(=O)c2ccc(Br)cc2)sc2c1CCC2	n	n	n	46.0	n	56.7
O=C(O)c1cc(Br)ccc1NN=C1CCCCC1	n	n	n	50	n	n	ATG4B confirm=62
COC(=O)c1cccc(NC(=S)Nc2cccc(Cl)c2Cl)c1	n	n	n	44	n	n
CCOC(=O)C1(CCCc2ccccc2)CCN(C(=O)CN2CCOC2=O)CC1	n	n	n	n	n	x
COc1ccc(Cl)cc1NC(=O)CN(C)C(=O)C12CC3CC(CC(Cl)(C3)C1)C2	n	n	n	n	n	x
CC1(C)CC2CC(C)(CN2S(=O)(=O)c2ccc(F)cc2F)C1 (stereo not drawn)	n	n	n	n	n	x
CC1Cc2ccccc2N1S(=O)(=O)c1cccc(C(=O)N2Cc3ccccc3CC2C(N)=O)c1 (stereo not drawn)	n	n	n	68	n	68
Cc1ccc(NC(=O)C2c3ccccc3-c3ccccc32)cc1	x	x	n	x	x	x
COc1cc2oc(=O)ccc2cc1[C@H](O)[C@@H](O)C(C)(C)O	n	n	n	n	n	x
c1ccc(OCc2nnnn2-c2ccccc2)cc1	n	n	n	42	n	n
Cc1nn(CC(=O)NNC(=O)c2cccc(Br)c2)c(C)c1[N+](=O)[O-]	n	n	n	n	n	x
Cc1ccc(N(CC(=O)NCc2ccc(F)cc2)C(=O)c2snc(C(N)=O)c2N)cc1C	n	n	n	60	n	57
Cc1nn(-c2ccccc2)c(N)c1-c1ccccc1	n	n	n	n	n	x
COC(=O)c1ccc(CSc2nnc(-c3c[nH]c4ccccc34)n2C)o1	n	n	n	n	n	x
NC(=O)C1Cc2ccccc2CN1C(=O)c1cccc(Oc2ccccc2)c1 (stereo not drawn)	n	n	n	47	n	94
CCCCCCc1nc2ccccc2c(=O)n1N	n	n	n	n	n	x
COC(=O)N/N=C/c1cn(Cc2ccc(Cl)cc2Cl)c2ccccc12	n	n	n	53.3	n	60.8
CC(C)c1[nH]nc2c1C(c1ccc(OC(=O)c3ccco3)cc1)C(C#N)=C(N)O2 (stereo not drawn)	n	n	n	82.9	n	83.7
Nc1ccc2c(c1)C(=O)C(=O)c1ccccc1-2	n	n	n	78	n	n	ATG4B confirm=n
COc1ccc(C2=CC3=C(Br)C(=O)C(C)(OC(=O)C4CCCC4)C(=O)C3=CO2)cc1 (stereo not drawn)	n	n	n	65	n	81
CN(Cc1ccc(F)cc1)C(=O)COc1ccccc1-c1ccccc1	n	n	n	48	n	n
NC(=O)CSc1nc2ccccc2n1-c1ccccc1	n	n	n	n	n	x
COc1ccc2nc(N3CCCCC3)c(/C=C3\SC(=S)NC3=O)cc2c1	n	n	n	77	n	n	ATG4B confirm=n
Cc1ccc(OCC(=O)N/N=C\c2cn(Cc3ccccc3)c3ccccc23)cc1C	n	n	n	42.7	n	n
COc1ccc(NC(=S)Nc2ccccc2)cn1	n	n	n	n	n	x

From PubChem BioAssay
